Laboratory results published in PubChem BioAssay (EPA / NIEHS).
Results filed as inconclusive are left out. Activity calls are given as the source filed them. Rule for the calls, unless noted: active = hit-call score of the fitted dose curve at least 0.9, where 1 is the maximum; inconclusive = response in the unintended direction; inactive = score below 0.9.

Key:
[1] = TOX21_p53_BLA_p2_viability: Viability Assessment in the Tox21 HCT-116 p53 Agonism Beta-lactamase Assay, Phase 2 (AID 2283591);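 note: compound exposure lasted 16 h at 37 °C; actives lower the ATP signal meaning cytotoxicity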
Method in brief: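 Cytotoxicity readout: CellTiter-Glo ATP luminescence, 30 min at room temperature, after the beta-lactamase read. Cells were HCT116 exposed 16 h at 37C to compounds pin-transferred at 217-fold dilution from DMSO stocks.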

[2] = target: Cellular tumor antigen p53 (Homo sapiens) (UniProt P04637); test: TOX21_p53_BLA_p2_ratio: Tox21 HCT-116 p53 Agonism Beta-lactamase Assay, Ratio, Phase 2 (AID 2283592)
Cellular tumor antigen p53 (Homo sapiens), sequence (P04637 whole entry, looked up): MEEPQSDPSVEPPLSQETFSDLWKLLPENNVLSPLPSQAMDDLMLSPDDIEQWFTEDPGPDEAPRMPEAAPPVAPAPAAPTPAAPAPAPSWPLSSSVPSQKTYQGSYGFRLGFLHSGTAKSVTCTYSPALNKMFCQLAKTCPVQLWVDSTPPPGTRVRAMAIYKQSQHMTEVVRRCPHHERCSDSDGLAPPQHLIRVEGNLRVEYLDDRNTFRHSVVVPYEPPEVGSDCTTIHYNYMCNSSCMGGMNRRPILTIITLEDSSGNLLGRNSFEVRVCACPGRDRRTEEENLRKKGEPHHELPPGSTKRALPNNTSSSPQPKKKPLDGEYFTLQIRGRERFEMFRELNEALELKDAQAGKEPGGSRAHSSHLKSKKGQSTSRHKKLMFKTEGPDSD
Method in brief: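 Read-out is the blue/green (460/530 nm, 405 nm excitation) ratio after 2 h CCF4-AM loading, fitted as gain versus DMSO. Compounds, pinned at 217-fold dilution from DMSO stocks, stayed 16 h on HCT-116 beta-lactamase reporter cells seeded 5 h earlier.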

[3] = target: Cellular tumor antigen p53 (Homo sapiens) (UniProt P04637); test: TOX21_p53_BLA_p3_ratio: Tox21 HCT-116 p53 Agonism Beta-lactamase Assay, Ratio, Phase 3 (AID 2283596)
Method in brief: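 Cells were seeded at 4000/well, rested 5 h at 37C, then dosed with DMSO compound solutions (217-fold dilution) for 16 h. CCF4-AM substrate was loaded for 2 h at room temperature, and the 460/530 nm emission ratio was fitted for gain of signal versus DMSO.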

[4] = target: Cellular tumor antigen p53 (Homo sapiens) (UniProt P04637); test: TOX21_p53_BLA_p5_ratio: Tox21 HCT-116 p53 Agonism Beta-lactamase Assay, Ratio, Phase 5 (AID 2283599)
Method in brief: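 Beta-lactamase reporter ratio (blue 460 nm over green 530 nm, 405 nm excitation) after 2 h CCF4-AM loading, in HCT-116 cells exposed 16 h at 37 C to compounds pinned at 217-fold dilution. Increases relative to DMSO baseline scored.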

[5] = TOX21_p53_BLA_p5_viability: Viability Assessment in the Tox21 HCT-116 p53 Agonism Beta-lactamase Assay, Phase 5 (AID 2283600)
Method in brief: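 Viability came from CellTiter-Glo ATP luminescence, read after 30 min at room temperature. Before this, HCT-116 p53-bla cells (4000/well) had 16 hours of compound exposure at 37C, with DMSO stocks diluted 217-fold on transfer.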

[6] = target: Cellular tumor antigen p53 (Homo sapiens) (UniProt P04637); test: TOX21_p53_BLA_p4_ratio: Tox21 HCT-116 p53 Agonism Beta-lactamase Assay, Ratio, Phase 4 (AID 2283601)
Method in brief: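 Signal is the blue/green (460nm/530nm) ratio of cleaved versus uncleaved CCF4-AM substrate, read after 2 h substrate loading. Cells were HCT116 carrying the p53-responsive beta-lactamase reporter, dosed 16 h at 37C, 5% CO2; CellTiter-Glo measured in parallel.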

[7] = CCTE_Harrill_HTTr_CellCount_MCF7: CCTE's Cell Proliferation Assessment for the High-Throughput Transcriptomics (HTTr) Platform, Harrill Lab (AID 2284012);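 note: cells exposed to compound for six hours; intended direction is loss of nuclei count meaning fewer cells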
Method in brief: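 Cell count from high-content imaging of Hoechst-labeled nuclei serves as viability/growth readout. Chemicals were applied to MCF-7 cells in eight concentrations for six hours, with fitting in both directions relative to DMSO.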

[8] = tested on: Brachyury (BRA) Protein Expression, Deisenroth Lab, TBXT (gene 6862); test: CCTE_Deisenroth_DEVTOX-GLR_legacy_Bra: (Legacy) CCTE's DevTox GLR-Endo Assay Evaluation of Brachyury (BRA) Protein Expression, Deisenroth Lab (AID 2284329; active = hit-call score of the fitted dose curve at least 0.9, where 1 is the maximum; inactive = score below 0.9)
Method in brief: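 Percent Bra-positive cells, scored by high-content imaging against a threshold of 5x BMAD over the undifferentiated control median, with the 0.2% DMSO median subtracted. RUES2-GLR cultures were dosed twice at 24 h intervals across a 48 h differentiation, at 1 nM–200 uM in ten steps, with n=4 replicates.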

[9] = CCTE_Deisenroth_DEVTOX-GLR_legacy_CellCount: (Legacy) Viability Assessment in CCTE's DevTox GLR-Endo Assay, Deisenroth Lab (AID 2284331; active = hit-call score of the fitted dose curve at least 0.9, where 1 is the maximum; inactive = score below 0.9); settings: actives raise or lower the signal
Method in brief: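 Seed RUES2-GLR 24 h; differentiate 48 h, dosing at 0 and 24 h; fix, stain nuclei; image 5 fields/well; count nuclei. Conc. 1 nM - 200 uM, single technical replicate, n=4 experiments; bidirectional fit vs 0.2% DMSO.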

[10] = tested on: SRY-box transcription factor 2 (SOX2) Protein Expression, Deisenroth Lab, SOX2 (gene 6657); test: CCTE_Deisenroth_DEVTOX-GLR_legacy_Sox2: (Legacy) CCTE's DevTox GLR-Endo Assay Evaluation of SRY-box transcription factor 2 (SOX2) Protein Expression, Deisenroth Lab (AID 2284346; active = hit-call score of the fitted dose curve at least 0.9, where 1 is the maximum; inactive = score below 0.9)
Method in brief: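 Percent Sox2-positive cells was scored by high-content imaging of 5 fields per well. Positivity cutoff was 5x BMAD over the directed endoderm control, and the DMSO median was subtracted. Cells were RUES2-GLR, dosed twice at 24-h intervals over 48 h of differentiation (1 nM-200 uM).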

[11] = tested on: SRY-box transcription factor 17 (SOX17) Protein Expression, Deisenroth Lab, SOX17 (gene 64321); test: CCTE_Deisenroth_DEVTOX-GLR_Endo_SOX17: CCTE's DevTox GLR-Endo Assay Evaluation of SRY-box transcription factor 17 (SOX17) Protein Expression, Deisenroth Lab (AID 2284413; active = hit-call score of the fitted dose curve at least 0.9, where 1 is the maximum; inactive = score below 0.9)
Method in brief: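 RUES2-GLR human pluripotent cells were seeded 24 h, then differentiated toward endoderm for 48 h with two chemical exposures 24 h apart (10-point series, 1 nM - 200 uM). Nuclei-stained fixed cells were imaged; endpoint is percent change in SOX17+ cells versus 0.2% DMSO.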

[12] = tested on: Brachyury (BRA) Protein Expression, TBXT (gene 6862); test: CCTE_Deisenroth_DEVTOX-GLR_Endo_BRA: CCTE's DevTox GLR-Endo Assay Evaluation of Brachyury (BRA) Protein Expression, Deisenroth Lab (AID 2284417; active = hit-call score of the fitted dose curve at least 0.9, where 1 is the maximum; inactive = score below 0.9)
Method in brief: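 Percent BRA+ (mesoderm) RUES2-GLR cells after 48 h differentiation with two exposures, 1 nM - 200 uM; 0.2% DMSO control subtracted.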

[13] = tested on: SRY-box transcription factor 17 (SOX17) Protein Expression, Deisenroth Lab, SOX17 (gene 64321); test: CCTE_Deisenroth_DEVTOX-GLR_Pluri_SOX17: CCTE's DevTox GLR-Pluri Assay Evaluation of SRY-box transcription factor 17 (SOX17) Protein Expression, Deisenroth Lab (AID 2284427)
Method in brief: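 The endpoint is SOX17+ cells as a fraction of cell count, corrected for the 0.2% DMSO control and obtained by high-content fluorescence imaging of fixed cells. Cells were RUES2-GLR under a 48-hour endoderm differentiation, dosed twice at 24-hour intervals over 1 nM–200 uM.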

[14] = tested on: SRY-box transcription factor 2 (SOX2) Protein Expression, Deisenroth Lab, SOX2 (gene 6657); test: CCTE_Deisenroth_DEVTOX-GLR_Pluri_SOX2: CCTE's DevTox GLR-Pluri Assay Evaluation of SRY-box transcription factor 2 (SOX2) Protein Expression, Deisenroth Lab (AID 2284428; active = hit-call score of the fitted dose curve at least 0.9, where 1 is the maximum; inactive = score below 0.9)
Method in brief: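 Percent SOX2+ cells (SOX2+ count per total cells, fluorescent imaging) in RUES2-GLR human pluripotent line, expressed relative to 0.2% DMSO. Compounds dosed twice at 24 h intervals during 48 h, 1 nM - 200 uM, 10 concentrations.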

[15] = CCTE_Deisenroth_DEVTOX-GLR_Pluri_CellCount: Viability Assessment in CCTE's DevTox GLR-Pluri Assay Evaluation of Total Cell Counts, Deisenroth Lab (AID 2284430; active = hit-call score of the fitted dose curve at least 0.9, where 1 is the maximum; inactive = score below 0.9)
Method in brief: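 Cytotoxicity readout: fluorescent nuclei counts by high-content imaging, expressed as percent change relative to 0.2% DMSO. Human RUES2-GLR pluripotent line differentiated 48 h, dosed twice at 24-h intervals across 1 nM - 200 uM (10 points).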

[16] = TOX21_p53_BLA_p4_viability: Viability Assessment in the Tox21 HCT-116 p53 Agonism Beta-lactamase Assay, Phase 4 (AID 2283597);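 note: hits lower the luminescence signal meaning cytotoxicity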
Method in brief: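 Cytotoxicity as reduced cellular ATP (CellTiter-Glo luminescence, 30 min room temperature), measured in the same wells following the CCF4 FRET p53 reading. Human HCT-116 cells received compounds in DMSO (217-fold dilution) for 16 h.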

Measured: AC50

C[S+](CC[C@H](N)C(=O)O)C[C@H]1O[C@@H](n2cnc3c(N)ncnc32)[C@H](O)[C@@H]1O (some centres undefined)
inactive: [1] | [2] | [3] | [4] | [5] | [6]

O=C(O)c1cc(O)c2c(c1)[C@H]([C@H]1c3cc(C(=O)O)cc(O)c3C(=O)c3c(O[C@@H]4O[C@H](CO)[C@@H](O)[C@H](O)[C@H]4O)cccc31)c1cccc(O[C@@H]3O[C@H](CO)[C@@H](O)[C@H](O)[C@H]3O)c1C2=O
inactive: [1] | [2] | [3] | [4] | [5] | [6]

CN(C)c1ccc(C2(c3ccc(N(C)C)cc3)OC(=O)c3cc(N(C)C)ccc32)cc1
inactive: [1] | [4] | [5]
active: [2] 60.7 µM | [3] 13.5 µM | [6] 38.5 µM

CCCCS
inactive: [1] | [2] | [3] | [4] | [5]

CC[N+](C)(C)Cc1ccccc1Br
inactive: [1] | [2] | [3] | [4] | [5] | [6]

CCC(=O)OC
active: [2] 82.7 µM
inactive: [1] | [3] | [4] | [5] | [6]

CC(=O)Oc1cccc(C)c1
inactive: [1] | [2] | [3] | [4] | [5] | [6]

C/C=C/c1ccc(OCC)c(O)c1
inactive: [1] | [2] | [3] | [4] | [5] | [6]

CCC1OCC(COc2ccc(Oc3ccccc3)cc2)O1 (centres undefined)
inactive: [1] | [2] | [3] | [4] | [5] | [6]

NCCCNCCCCNC(=O)C(O)NC(=O)CCCCCCN=C(N)N (centres undefined)
inactive: [1] | [2] | [3] | [4] | [5] | [6]

CC(C)Cn1cnc2c(N)nc3ccccc3c21
inactive: [1] | [2] | [3] | [4] | [5]

O=Cc1ccc(Cl)cc1
inactive: [1] | [2] | [3] | [4] | [5]

c1coc(Cn2cccc2)c1
inactive: [1] | [2] | [3] | [4] | [5] | [6]

CCCCC
inactive: [1] | [2] | [3] | [4] | [5] | [6]

NS(=O)(=O)c1cc(Cl)c(Cl)c(S(N)(=O)=O)c1
inactive: [1] | [2] | [3] | [4] | [5]

O=c1[nH]c(=O)n([C@H]2C[C@H](O)[C@@H](CO)O2)cc1I
inactive: [1] | [2] | [3] | [4] | [5] | [6]

C=C1[C@@H]2CC[C@@H](C2)C1(C)C
inactive: [1] | [2] | [3] | [4] | [5] | [6]

CN(C)CCC(c1ccccc1)c1ccccn1 (centres undefined)
inactive: [1] | [2] | [3] | [4] | [5] | [6]

C=C(C)C1CC=C(C)C(O)C1 (centres undefined)
inactive: [1] | [2] | [3] | [4] | [5] | [6]

CCCN(CCC)CCc1cccc2c1CC(=O)N2
inactive: [1] | [2] | [3] | [4] | [5]

CCOC(=O)COc1ccc2c(C)c(CCN(CC)CC)c(=O)oc2c1
inactive: [1] | [2] | [3] | [4] | [5] | [6]

Clc1ccc2n[nH]nc2c1
active: [4] 55.7 µM
inactive: [1] | [2] | [3] | [5] | [6]

NC(CSCC(=O)O)C(=O)O (centres undefined)
inactive: [1] | [2] | [3] | [4] | [5]

OCCN1CCN(CCO)CC1
inactive: [1] | [2] | [3] | [4] | [5] | [6]

CCCC/C=C/CCCCO
inactive: [1] | [2] | [3] | [4] | [5] | [6]

OCCCC1CCCCC1
inactive: [7]

C[C@@H]1CN(c2c(F)c(N)c3c(=O)c(C(=O)O)cn(C4CC4)c3c2F)C[C@H](C)N1
inactive: [7]

Nc1cccc2c1CN(C1CCC(=O)NC1=O)C2=O (centres undefined)
active: [9] 0.132 µM | [11] 0.293 µM | [12] 0.00503 µM | [14] 0.0287 µM
inactive: [1] | [2] | [3] | [4] | [6] | [8] | [10] | [13] | [15]

O=C(O)c1ccccc1C(=O)Nc1ccc(S(=O)(=O)Nc2nccs2)cc1
inactive: [1] | [2] | [3] | [4] | [6]

O=C(Cn1ccnc1[N+](=O)[O-])NCc1ccccc1
inactive: [1] | [2] | [3] | [5] | [6]

O=C(CCCN1CCN2CCCC2C1)c1ccc(F)cc1 (centres undefined)
inactive: [1] | [2] | [16]

Cc1cc(C)c(NC(=O)C[C@H](CC(=O)O)c2cccc3ccccc23)c(C(=O)N2CCC3(CCCC3)CC2)c1
inactive: [1] | [2] | [3] | [6]

CCCCOCCOC(=O)COc1cc(Cl)c(Cl)cc1Cl
inactive: [1] | [2] | [16]

C=CC(=O)OCCOC(=O)CCC(=O)O
inactive: [1] | [2] | [3] | [4] | [6]
